Test [1] concerns Plasmodium falciparum Sir2 (PF13_0152, Sir2A). The test can be described thus: pfSir2 binders on small-molecule microarrays, primary screen, biochemical, small-molecule microarray, 635 nm fluorescence (AID 1098).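 Further: score merges spot fluorescence intensity with its signal-to-noise ratio.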 The following applies: small-molecule microarray binding, fluorescence 635 nm; higher = more signal.
Test [2] in a line: small-molecule microarray binders of probe aDKK1, primary screen, biochemical, biotinylated probe, 635/667 nm fluorescence (AID 1099).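 Further: score merges 667nm spot fluorescence with signal to noise across triplicate slides; reference of the scale not given here.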 The note with it: higher = more signal.
Test [3] in a line: small-molecule microarray binders of probe aCHRDL2, primary screen, biochemical, biotinylated probe, 635/667 nm fluorescence (AID 1100). The following applies: higher = more signal.
A short description of test [4]: splicing luciferase reporter signal modulators, primary screen, spliceosome inhibition project, cell-based, HEK293, splice +/- reporter (AID 1101).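 Further: HEK293 cells carrying a splicing-competent luciferase reporter gene; test concentration not given here.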 The note with it: luminescence, 24 h, higher = more signal, called active from +8 up or from −8 down.
The target of test [5] is Fibroblast growth factor 10 (Homo sapiens) (UniProt O15520). In words: FGF10 binders on small-molecule microarrays, primary screen, biochemical, small-molecule microarray, 635 nm fluorescence (AID 1102). The note with it: FGF10 binding, fluorescence 635 nm, higher = more signal.
Fibroblast growth factor 10 (Homo sapiens), sequence (O15520 whole entry, looked up): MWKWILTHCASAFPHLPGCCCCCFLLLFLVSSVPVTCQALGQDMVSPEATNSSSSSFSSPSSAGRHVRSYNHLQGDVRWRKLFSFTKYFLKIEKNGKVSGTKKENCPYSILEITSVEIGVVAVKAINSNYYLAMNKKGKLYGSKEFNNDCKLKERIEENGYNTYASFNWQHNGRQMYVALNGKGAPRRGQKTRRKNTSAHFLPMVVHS
Test [6] relates to glycogen synthase kinase-3 (GSK3A per assay name; protocol says GSK3B). The test can be described thus: GSK3 binders on small-molecule microarrays, primary screen, biochemical, small-molecule microarray, 635 nm fluorescence, GSK3A (AID 1103). Further: the record names both GSK3A and GSK3B. The note with it: small-molecule microarray binding, fluorescence 635 nm; higher = more signal.
Test [7] concerns the target Epidermal growth factor receptor (Homo sapiens) (UniProt P00533). The test can be described thus: EGFR binders on small-molecule microarrays, primary screen, biochemical, small-molecule microarray, 635 nm fluorescence (AID 1104).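 Further: score merges 667 nm emission intensity with spot signal to noise over triplicate slides.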 The following applies: EGFR binding, higher = more signal.
The target of test [8] is Follistatin-related protein 3 (Homo sapiens) (UniProt O95633). In words: FSTL3 binders on small-molecule microarrays, primary screen, biochemical, small-molecule microarray, 635 nm fluorescence (AID 1105).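 Further: score merges emission near 667 nm and signal to noise per printed spot across three slides.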 The note with it: FSTL3 binding, higher = more signal.
Follistatin-related protein 3 (Homo sapiens), sequence (O95633 whole entry, looked up): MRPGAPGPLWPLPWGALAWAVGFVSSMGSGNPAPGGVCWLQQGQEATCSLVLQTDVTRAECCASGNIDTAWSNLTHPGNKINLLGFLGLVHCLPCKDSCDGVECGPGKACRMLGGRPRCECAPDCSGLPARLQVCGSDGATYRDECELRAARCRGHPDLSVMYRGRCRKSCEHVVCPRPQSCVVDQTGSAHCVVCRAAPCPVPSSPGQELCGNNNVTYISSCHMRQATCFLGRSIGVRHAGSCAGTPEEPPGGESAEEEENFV
Test [9] concerns the target Dickkopf-related protein 1 (Homo sapiens) (UniProt O94907). In words: DKK1 binders on small-molecule microarrays, primary screen, biochemical, small-molecule microarray, 635 nm fluorescence scan (AID 1106).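 Further: score merges emission near 667 nm with signal to noise over three replicate slides.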 The note with it: DKK1 binding, higher = more signal.
For test [10], the system named is Inhibin beta A chain (activin A). In words: INHBA (activin A) binders on microarrays, primary screen, biochemical, small-molecule microarray, 635 nm fluorescence scan (AID 1107).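 Further: mouse activin A protein probed at 4.33 µg/mL on printed slides; score merges bound-protein fluorescence near 667 nm with spot signal-to-noise.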 The note with it: small-molecule microarray binding, higher = more signal.

Composite z-score and z-score data for 16 compounds are collected here from PubChem BioAssay.

The source made the active and inactive calls.

Epidermal growth factor receptor (Homo sapiens), sequence (P00533 whole entry, looked up): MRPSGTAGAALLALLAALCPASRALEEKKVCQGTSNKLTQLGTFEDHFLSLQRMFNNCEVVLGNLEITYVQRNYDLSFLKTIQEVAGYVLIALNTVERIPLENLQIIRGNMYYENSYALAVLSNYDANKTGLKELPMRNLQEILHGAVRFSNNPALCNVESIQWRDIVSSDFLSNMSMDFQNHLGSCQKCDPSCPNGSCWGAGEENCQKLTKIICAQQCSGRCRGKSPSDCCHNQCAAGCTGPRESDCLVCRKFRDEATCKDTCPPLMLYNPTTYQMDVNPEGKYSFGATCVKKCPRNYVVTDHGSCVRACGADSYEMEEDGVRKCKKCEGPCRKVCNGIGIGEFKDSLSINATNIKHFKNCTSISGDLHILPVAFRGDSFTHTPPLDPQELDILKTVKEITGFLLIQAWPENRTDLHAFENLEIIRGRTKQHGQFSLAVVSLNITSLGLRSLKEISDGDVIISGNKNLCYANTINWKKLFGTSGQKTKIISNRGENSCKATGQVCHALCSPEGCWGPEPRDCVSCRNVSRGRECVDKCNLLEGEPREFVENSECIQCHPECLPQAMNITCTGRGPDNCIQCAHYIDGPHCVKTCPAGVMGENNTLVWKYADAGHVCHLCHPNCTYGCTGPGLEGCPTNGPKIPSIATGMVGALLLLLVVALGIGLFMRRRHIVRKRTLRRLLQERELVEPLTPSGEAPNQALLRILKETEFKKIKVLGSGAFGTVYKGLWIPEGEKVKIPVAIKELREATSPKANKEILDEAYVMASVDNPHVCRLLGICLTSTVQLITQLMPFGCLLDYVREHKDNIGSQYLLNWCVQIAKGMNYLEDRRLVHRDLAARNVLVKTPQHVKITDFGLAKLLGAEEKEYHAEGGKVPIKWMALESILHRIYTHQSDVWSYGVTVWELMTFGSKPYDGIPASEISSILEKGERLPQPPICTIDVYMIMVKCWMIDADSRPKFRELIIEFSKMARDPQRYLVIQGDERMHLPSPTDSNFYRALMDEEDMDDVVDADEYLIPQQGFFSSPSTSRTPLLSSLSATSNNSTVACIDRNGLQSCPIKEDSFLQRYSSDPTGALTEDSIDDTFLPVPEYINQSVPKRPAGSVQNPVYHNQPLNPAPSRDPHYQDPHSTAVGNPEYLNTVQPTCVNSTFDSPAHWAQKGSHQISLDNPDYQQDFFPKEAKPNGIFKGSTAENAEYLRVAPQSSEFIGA
Dickkopf-related protein 1 (Homo sapiens), sequence (O94907 whole entry, looked up): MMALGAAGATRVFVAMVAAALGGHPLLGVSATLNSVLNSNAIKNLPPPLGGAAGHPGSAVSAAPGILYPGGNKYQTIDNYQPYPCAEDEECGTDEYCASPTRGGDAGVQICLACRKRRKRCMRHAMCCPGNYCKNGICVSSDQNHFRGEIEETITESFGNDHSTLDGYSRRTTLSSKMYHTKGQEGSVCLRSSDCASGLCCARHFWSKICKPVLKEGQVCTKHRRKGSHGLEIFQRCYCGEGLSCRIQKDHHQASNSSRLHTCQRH

As to `Cc1ccc(S[C@]2(C(=O)NCCCN(C)C)CC(=O)N(Cc3cc(C(F)(F)F)cc(C(F)(F)F)c3)[C@@H]2c2ccc(CO)cc2)cc1`, the composite z-score in test [1] is -1; in [2], -0.214; in [3], 0.495; in test [5], -1.11; in test [6], -0.655; in [7], -0.675. Also, the results for the composite z-score in test [8], in test [9] and in [10] were 0.259, -1.62 and 0.798, respectively. The z-score in test [4] was 0.269 (inactive).

For `CCOC(=O)C[C@H]1[C@H](OC(=O)c2ccc(C(=O)c3ccccc3)cc2)[C@@H](NC(=O)CC(C)C)c2cc(OCCCO)ccc2N1C(=O)c1ccc2ccccc2n1`, the composite z-score is 0.366 in test [1]; -0.0449 in [2]; -0.399 in test [3]; 0.811 in [5]; 1.25 in test [6]; 0.373 in test [7]. The composite z-score was 1.41 in test [8], 1.09 in test [9] and 0.241 in test [10]. Moreover, in test [4], the z-score was -0.202 (inactive).

On to `CCOC(=O)C[C@H]1[C@H](OC(=O)c2ccc(C(=O)c3ccccc3)cc2)[C@@H](NC(=O)c2ccccc2)c2cc(OCCCO)ccc2N1C(=O)c1ccc2ccccc2n1`, for which the composite z-score in test [1] is 0.295; in [2], -0.349; in test [3], -0.267; in [5], -0.286; in test [6], 1.05; in test [7], 0.267. Further, the composite z-score in test [8] is 0.399; in [9] it was -0.186; in test [10] it was -0.136. For the same compound, in [4], the z-score was 0.487 (inactive).

Consider `CC1(C)[C@@H]2CC(C(O)C3C=CC4C(=O)N(Cc5ccccc5)C(=O)C4N3n3cnnc3)=C[C@H]1C2` (stereo not given in full), for which the composite z-score in test [1] turned out to be 0.779; in [2] it was 0.454; in test [3], 0.355; in test [5] it was 0.801; in test [6], 1.28; in [7] it was 0.0902. Further, the composite z-score in [8] amounted to 0.74; in [9] it was 0.0252; in test [10], 1.2. Moreover, the z-score in [4] was -0.0958 (inactive).

For `C=CC[C@]1(C(=O)NCc2ccccc2)N=C(c2ccc(OCCCO)cc2)O[C@H]1c1ccccc1N=[N+]=[N-]`, the composite z-score was 1.33 in [1]; -0.0281 in test [2]; 1.11 in [3]; 0.819 in test [5]; 0.849 in [6]; 0.174 in test [7]. For the same compound, the composite z-score was 0.637 in test [8], -0.284 in test [9] and 1.29 in [10]. Moreover, the z-score in test [4] was -0.457 (inactive).

As for `CCCC[C@@H]1C[C@H]1[C@@H](NC(=O)c1ccco1)c1ccc(-c2ccccc2)cc1`, the composite z-score is -0.338 in test [1]; 0.189 in test [2]; 0.272 in test [3]; 0.222 in test [5]; 0.118 in [6]; -0.0501 in test [7]. Also, the composite z-score in test [8] is -0.0483; in test [9], -0.426; in test [10] it was 0.39. In addition, the z-score in [4] was -1.61 (inactive).

`COc1cc2c(cc1O)C(C1CC1)N(Cc1sc3ccccc3c1Cl)CC2` (stereo not given): the composite z-score is 1.25 in test [1]; 0.147 in test [2]; 0.652 in test [3]; -0.326 in test [5]; 0.135 in [6]; -0.0122 in test [7]. For the same compound, the figures for the composite z-score in [8], in [9] and in test [10] were -0.05, -0.467 and 1.48, respectively. For the same compound, the z-score in test [4] was -1.57 (inactive).

In the case of `CN1C=C(C(=O)OCCS(C)(=O)=O)C(C(=O)OCCS(C)(=O)=O)=CC(c2ccc(CO)cc2)=CC1C1CC1` (stereo not given), the composite z-score in [1] is 0.666; in [2], -0.0901; in test [3], 0.166; in test [5], 0.16; in test [6] it was -0.0888; in [7], 0.353. The composite z-score is -0.0857 in test [8], 0.0847 in [9] and 0.99 in [10]. In addition, in test [4], the z-score is 0.456 (inactive).

For `CC1(C)C2C=C(C(O)C3C=CC4C(=O)NC(=O)C4N3Nc3ccc(Cl)cc3Cl)C[C@@H]1C2` (stereo not given in full), the composite z-score is 0.213 in [1]; 1.05 in test [2]; 1.16 in test [3]; 0.808 in [5]; 0.0644 in test [6]; 0.27 in test [7]. Besides, the composite z-score in test [8] was 0.745; in test [9] it was -0.214; in [10], 1.08. In addition, the z-score in test [4] is 2.5 (inactive).

Regarding `O=C1c2ccccc2[C@](Cc2ccccc2I)(C(=O)NCCN2CCOCC2)[C@H](c2ccc(CO)cc2)N1Cc1ccccc1Cl`, the composite z-score was determined as 1.42 in test [1]; 0.964 in test [2]; 0.732 in [3]; 1.15 in test [5]; 1.28 in test [6]; 0.629 in [7]. Moreover, the composite z-score turned out to be 1.25 in test [8], 0.419 in test [9] and 0.605 in test [10]. Moreover, in [4], the z-score is -0.0587 (inactive).

Turning to `CO[C@H]1O[C@H](CO)[C@@H](OC(=O)Nc2ccc(C(F)(F)F)cc2)[C@H](OC(=O)Nc2ccc3c(c2)OCO3)[C@@H]1OC(=O)Nc1ccc2c(c1)OCO2`, the composite z-score in test [1] is 1.06; in test [2], 0.346; in test [3], 0.284; in test [5], 1.41; in test [6], 1.2; in [7], 0.587. The composite z-score in test [8] was determined as 0.527; in test [9] it was 0.711; in test [10] it was 0.543. In test [4], the z-score was -1.29 (inactive).

On to `COc1ccc(-c2cc3c(c(-c4ccc(Oc5ccccc5)cc4)n2)[Si](C(C)C)(C(C)C)OC3)cn1`, for which the composite z-score in test [1] is -0.207; in [2], -0.242; in [3] it was -0.262; in [5], -0.0354; in [6], -0.175; in test [7], -0.0425. The composite z-score in [8] was found to be 0.148; in test [9], 0.0989; in [10] it was 0.365. Also, in [4], the z-score is 0.00906 (inactive).

On to `O=C1C2C=CC(C(O)CCc3ccccc3)N(Nc3ccccc3F)C2C(=O)N1c1ccccc1` (stereo not given), for which the composite z-score amounted to 1.17 in test [1]; 0.909 in test [2]; 1.09 in [3]; 1.25 in [5]; 1.31 in test [6]; 0.359 in test [7]. The values for the composite z-score in test [8], in test [9] and in test [10] were 1.31, -0.242 and 1.04, respectively. Besides, in test [4], the z-score was -0.0383 (inactive).

As to `CCCC[C@H]1OB(O)C[C@H]2C1=C(COC)C[C@H]1C(=O)N(C)C(=O)[C@H]12`, the composite z-score in test [1] is 0.0079; in test [2], -0.252; in test [3] it was -0.599; in test [5] it was 0.486; in test [6], -0.0431; in test [7] it was 0.12. The composite z-score in [8] stood at 0.564; in test [9] it was 0.281; in test [10], 0.687. Moreover, the z-score in test [4] was 0.377 (inactive).

In the case of `C=CCN1C(=O)[C@@]2(CC=C)N=C(c3ccc(OCCCO)cc3)O[C@H]2c2ccccc21`, the composite z-score in [1] was 1.66; in test [2] it was 0.801; in test [3] it was 1.08; in [5], 1.45; in test [6] it was 1.32; in test [7], 0.734. The composite z-score turned out to be 1.41 in [8], 1.14 in [9] and 1.2 in test [10]. Moreover, the z-score in [4] is -1.63 (inactive).

As for `NC(=O)NCC#Cc1ccc2c(c1)[C@]1(C(=O)N2)[C@H](C(N)=O)[C@H]2C(=O)O[C@H](c3ccccc3)[C@H](c3ccccc3)N2[C@@H]1c1ccc(O)cc1`, the composite z-score was 1.51 in [1]; -0.912 in test [2]; -0.142 in test [3]; 0.353 in [5]; -0.348 in test [6]; -0.858 in test [7]. For the same compound, the composite z-score in [8] was -0.0676; in [9] it was -1.27; in test [10], 0.778. The z-score in [4] is -0.712 (inactive).
